# Assay outcomes as filed in PubChem BioAssay.
# Lassa entry inh: qHTS for Inhibitors of binding or entry into cells for Lassa Virus. Lassa virus pseudotype entry inhibition, cell reporter. Potency, µM (titrated, usually from 37.9 µM), without a hit: at the highest dose activity change, negative = inhibition, most hits filed as inhibitors. 300,000 compounds, 1.2% hits. AID 540256, 2011; calls by dose curve; tested in HEK293 cells; note: potency is the fitted concentration of half-maximal effect; nearly all actives have a fitted effect of over 50% in size
# Vaccinia mCherry: qHTS for Stage-Specific Inhibitors of Vaccinia Orthopoxvirus: mCherry Reporter Primary qHTS; Potency, µM (titrated, usually from 36.5 µM), without a hit: at the top dose activity change, negative = inhibition, hits mostly inhibitors; Vaccinia virus mCherry reporter infection, fluorescence; AID 720579, 2013; 310,000 compounds, 0.63% hits; calls by dose curve; tested in A549 cells; note: potency is the fitted concentration of half-maximal effect; nearly all actives have a fitted effect of over 35% in size
# Vaccinia Venus: qHTS for Stage-Specific Inhibitors of Vaccinia Orthopoxvirus: Venus Reporter Primary qHTS; Potency, µM (highest dose often 36.5 µM), inactives show at the top dose activity change, negative = inhibition, actives largely listed as inhibitors; 330,000 compounds, 0.46% hits; Vaccinia virus Venus reporter expression, fluorescence; calls by dose curve; tested in A549 cells; note: potency is the fitted concentration of half-maximal effect; nearly all actives have a fitted effect of over 30% in size
# HCMV inh: qHTS Assay for inhibitors of the human cytomegalovirus (HCMV) | HFF cells, HCMV-luciferase reporter, 72 h; stronger effect = lower value | activity change, negative = inhibition, % at 57.5 µM | 410,000 compounds, 4.5% hits; in the data active = activity change below about -60%; inconclusive = no clear call, values can overlap the other calls; inactive = above about -39%
#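 Cell-based, HFFs, 1000 cells/well, 16 h 37C; cpds in DMSO + HCMV-luc, MOI 1 PFU/cell; 72 h 37C; OneGlo luminescence after 5 min RT; norm. to buffer vs Salinomycin 10uM.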
# FMDV antiviral: High Throughput Screening for Foot and Mouth Disease Virus Antivirals | FMDV antiviral cell-based qHTS | 410,000 compounds, 1.2% hits | Potency, µM (top dose mostly 57.9 µM), without a hit: at the top dose activity change, negative = inhibition, most hits filed as inhibitors | AID 1159524, 2015; calls by dose curve; tested in HEK293T cells; note: read-out not given here; potency is the fitted concentration of half-maximal effect; nearly all actives have a fitted effect of over 45% in size
# Marburg entry inh: qHTS for inhibitors of binding or entry into cells for Marburg Virus. AID 540276, 2011. 300,000 compounds, 1.8% hits. Potency, µM (doses to about 37.8 µM), inactives show at the highest dose activity change, negative = inhibition, most hits filed as inhibitors. Marburg virus pseudotyped entry inhibition, cell reporter; calls by dose curve; tested in HEK293 cells; note: potency is the fitted concentration of half-maximal effect
# An asterisk follows results filed as active; i = inactive; ? = inconclusive; · = no result given; ! = not confirmed by another sample; [ ] = another dose, or the depositor's remark. Sampled rows, rich in hits. Any-hit rate of the full collection: about 6.5%. % is set by controls: 0 for no effect and ±100 for the full control effect.
SMILES,Lassa entry inh,Vaccinia mCherry,Vaccinia Venus,HCMV inh,FMDV antiviral,Marburg entry inh
CC1=C(C(=O)N(C(C)C)C(C)C)CC(CC(=O)NC2CCCCC2)C(=O)N1Cc1ccc(C(C)(C)C)cc1 (configuration not stated),·,3%,-20%,-88*,8%,·
CC1CCc2sc(C(=O)OCC(=O)NCc3ccccc3)cc2C1 (configuration not stated),10µM*,-12%,-27%,-20,-15%,-22%
O=C(O)CCn1c(=O)c2ccccc2c2ccccc2c1=O,0%,-14%[1.46 µM],-9%,-101*,-24%,5%
CC(=O)c1cc2c(cc1O)OC(C)(C)C=C2,·,-15%,-7%,·,25%,·
CCn1nc(C)c(CNC(=O)c2cc(COc3cncc(Cl)c3)on2)c1C,·,-7%[7.34 µM],11%[7.34 µM],-64*,1%,·
CCOC(=O)CCNC(=O)C1=CN2CCN(Cc3ccccc3C)C(=O)N=C2O1,·,·,·,6,·,·
Cc1cccc(N2CCN(C(=O)c3cn4ccccc4n3)CC2C)c1 (configuration not stated),-5%[46.1 µM],-2%,-15%,-62*,?,?
CSc1ccc2c(c1)N(CCC1CCCCN1C)c1ccccc1S2 (configuration not stated),5.2µM*,-23%,?,?,-29%,10µM*
COCCNC(=O)C(C)(C)n1cc(NC(=O)COCc2ccccc2)cn1,·,·,·,1,·,·
COc1ccc(CNc2ncnc3nc[nH]c23)cc1OC,·,-11%,-11%,·,·,·
O=C(Nc1ccc2c(c1)CCCN2C(=O)c1cccs1)c1cccc(C(F)(F)F)c1,?,-1%,-17%,-70*,?,·
CN1CCN(c2ccc(NC(=O)c3cc4ccccc4o3)cc2)CC1,·,·,·,97,47%,·
Cc1cc(C(=O)COC(=O)CC2Sc3ccccc3NC2=O)c(C)n1-c1cccc(C(F)(F)F)c1 (configuration not stated),0%,i,-6%,?,12%,1%
COC(=O)c1cc(CNC(=O)c2ccccn2)cc(NC(=O)c2ccccc2OC)c1,·,15%,40%,·,-8%,·
Nc1ccc(C(=O)N/N=C/c2ccc(N3CCOCC3)s2)cc1,·,·,·,-5,8%,·
CC(C)OCc1cc(CN2CCN(c3ccccc3)CC2)c(O)c2ncccc12,?,11µM*,?,-70*,?,?
Oc1ccc(/C=N/N=C(c2ccccc2)c2ccccc2)c(O)c1O,?,?,-6%,?,-6%,?
O=C(NCc1ccc(F)cc1)[C@@H]1[C@@H](CO)[C@@H]2Cn3c(cccc3=O)[C@H]1N2CC1CCCC1,·,·,·,-2,·,·
O=C(NCc1ccc(F)cc1)c1c(O)nc2ccccn2c1=O,·,-2%,2%,-61*,-7%,19%[46.1 µM]
CCOc1ccc(CN(C(=O)c2oc3cc(C)ccc3c2C)C2CCS(=O)(=O)C2)cc1 (configuration not stated),13µM*,·,·,14,-20%,?
CCNc1ccc(Br)cc(C(=O)/C=C/c2ccccc2Cl)c1=O,?,·,·,-103*,?,16µM*
Clc1ccc(CN2CCC(c3ccccc3)CC2)cc1,·,-8%,-17%,-103*,-21%,·
Cc1ccc(OCCCC(=O)Nc2ccc(S(=O)(=O)N3CCOCC3)cc2)cc1,·,·,·,-63*,?,·
O=C(CSc1nnc(-c2ccccc2Br)o1)N1CCN(C(=O)c2ccco2)CC1,2%,13µM*,?,-25,·,-3%
O=C(/C=C/c1cccs1)Nc1cccc(NC(=O)/C=C/c2cccs2)n1,?,-6%,-26%,-25,-21%,?
